According to PubChem BioAssay (EPA / NIEHS):
Where “and” joins values, the source holds several entries; their conditions need not be identical. Identical values can stand only once. Calls of active or inactive are those of the source. The calls were made as follows: active = hit-call score of the fitted dose curve at least 0.9, where 1 is the maximum; inactive = score below 0.9.

Assay: BSK_3C_Proliferation: Cell Proliferation Assessment in the BioMAP Diversity Plus: 3C Assay (AID 2283006);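 as to AC50: potency may reflect either rise or fall in cell number versus DMSO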
Conditions: primary human endothelial cells (HUVEC)
Protocol: BSK_3C is a cell-based, multiplexed-readout assay that uses umbilical vein endothelium, a human vascular primary cell, with measurements taken at 24 hours after chemical dosing in a 96-well plate.BSK_3C_Proliferation is an assay component measured in the BSK_3C assay. It measures 0.1% sulforhodamine related to cell proliferation using Sulforhodamine staining technology.Data from the assay component BSK_3C_Proliferation was analyzed into 1 assay endpoint. This assay endpoint, BSK_3C_Proliferation, was analyzed with bidirectional fitting relative to DMSO as the negative control and baseline of activity. Using a type of viability reporter, measures of total protein for gain or loss-of-signal activity can be used to understand the viability at the cellular-level. Furthermore, this assay endpoint can be referred to as a secondary readout, because this assay has produced multiple assay endpoints where this one serves a viability function. To generalize the intended target to other relatable targets, this assay endpoint is annotated to the cell cycle intended target family, where the subfamily is proliferation.
The levels of cell surface (or secreted, indicated by the prefix "s") biomarker endpoints were measured by ELISA. Overt cytotoxicity to cells in confluent adherent cultures (all systems other than the BT system) was assessed by measuring total protein levels using sulforhodamine B (SRB) staining in parallel cultures at the time of biomarker measurements, indicated as SRB endpoints. For proliferation assays for adherent cell types, individual cell types are cultured at sub-confluence and relative cell numbers quantified by SRB staining at time points optimized for each system (48 h: 3C and CASM3C systems; 72 h: BT and HDF3CGF systems; 96 h: SAg system). SRB was performed by staining cells with 0.1% SRB after fixation with 10% TCA and reading wells at 560 nm.Viability and proliferation of PBMC (T cells) was quantified by Alamar Blue reduction for the SAg and BT systems. For PBMC viability (referred to as PBMC Cytotoxicity within the assay endpoint names), cells were plated (75,000/well in a 96-well plate) and then chemical samples added for 1 h before addition of activators, SEB and TSST-1 (20 ng/mL final concentration each). Cells were incubated for 90 h. Then, Alamar Blue (20 uL/well) (Invitrogen, Cat DAL1100) was added for 6 h, and the plates were read with a fluorescence microplate reader at 546/580 nm (excitation/emission). For PBMC proliferation, cells were plated and activated as above but incubated for only 16 h prior to addition of Alamar Blue. Plates were read after 6 h.

AC50, active:
CN(C)c1ccc(Cc2ccc(N(C)C)cc2)cc1 13.4 µM
CCOc1cccc(-n2cc(C(=O)N3CCN(c4cc(C(=O)O)c5ccccc5c4)CC3)nc2-c2ccc(C)cc2)c1 13.5 µM
Cn1cnc([N+](=O)[O-])c1Sc1ncnc2nc[nH]c12 6.59 µM and 2.94 µM and 9.77 µM
CC[C@H]1CC[C@H](NCc2cc3c(cc2OC)[C@H]2C[C@H]2C(=O)N3C)[C@H](c2ccccc2)N1 28.6 µM
CC[C@H](C)C(=O)O[C@H]1C[C@@H](C)C=C2C=C[C@H](C)[C@H](CC[C@@H]3C[C@@H](O)CC(=O)O3)[C@H]21 13.6 µM
COc1ccc2sc(C(=O)Nc3nnn[nH]3)c(OC(C)C)c2c1 9.42 µM
Clc1nc(Cl)c(Cl)c(Cl)c1Cl 20 µM
COc1cccc(-c2ccc(/C=C\CN3CCCCCC3)cc2Cl)c1 14.2 µM
Nc1ccc(Nc2ccccc2)cc1 3.97 µM
CCOC(=O)c1ccc(C2CCC(NC[C@H](O)COc3ccc(O)c(NS(C)(=O)=O)c3)CC2)cc1 (stereo not given in full) 28.1 µM
Oc1ccc2c(c1)-c1ccccc1C2 15.4 µM
CCc1cc(SCc2sc(-c3ccc(C(F)(F)F)cc3)nc2CN2CCN(c3ccc(OC)cc3)CC2)ccc1OCC(=O)O 9.19 µM
CCC(C)(C)C(=O)O[C@H]1C[C@@H](C)C=C2C=C[C@H](C)[C@H](CC[C@@H]3C[C@@H](O)CC(=O)O3)[C@H]21 4.32 µM
O=c1n(CC2CO2)c(=O)n(CC2CO2)c(=O)n1CC1CO1 (stereo not given) 1.46 µM

outcome, inactive:
O=C(O)CCN(C1(C(=O)NO)CCCC1)S(=O)(=O)c1ccc(Oc2ccc(F)cc2)cc1
CC(C)=CCCC(C)=CC=O
O=C(O)c1cccc(N(Cc2cccnc2)c2ccc(OC(F)F)c(OC(F)F)c2)c1
CC(C)=CCC/C(C)=C/CO
CCn1nc(Cc2ccccc2)cc1C1CCN(C[C@H]2C[C@H](N(C)[C@@H](C(=O)O)C(C)C)C[C@@H]2c2cccc(F)c2)CC1
NC(=O)NO
CC(C)CCCCCCOC(=O)c1ccc(C(=O)OCCCCCCC(C)C)c(C(=O)OCCCCCCC(C)C)c1
Nc1cccc(N)c1
Cc1ccc(S(=O)(=O)O)cc1C
COc1ccc(-n2nc(C(F)F)cc2-c2ccc(S(C)=O)cc2)cc1 (stereo not given)
Cc1ccc(N)cc1O
CC1=CC(=O)CC(C)(C)C1
CCN(C(=O)c1cc(C)cc(OC[C@H](C)Nc2ccncc2)c1)C(C)C
CC(C)=CCCC(C)CCO (stereo not given)
COCCOCCOCCOC
C=CC(=C)CCC=C(C)C
CCCCC(CC)COC(=O)c1ccc(C(=O)OCC(CC)CCCC)cc1 (stereo not given)
O=c1[nH]c2ccc(S(=O)CCN3CCC(Cc4ccc(F)cc4)CC3)cc2o1 (stereo not given)
CC/C(=C\C(=N/O)C(N)=O)C(C)[N+](=O)[O-] (stereo not given)
CCOCCO
CC(=O)OCCC(C)C
O=C(O)CC(O)C(=O)O (stereo not given)
C=CCCCCCCCCC(=O)O
O=C1CCC(N2C(=O)c3ccccc3C2=O)C(=O)N1 (stereo not given)
CC(O)CN(CCN(CC(C)O)CC(C)O)CC(C)O (stereo not given)
O=C(O)c1cccc(Oc2ccccc2)c1
